Results filed as inconclusive are left out. Activity calls are given as the source filed them. Calls come from the whole dose curve; as a rule, active = well fitted curve in the direction sought with a large enough effect; inconclusive = small, poorly fitted or top-dose-only effect, or another doubt; inactive = no such curve, though single readings can be large; an effect the other way counts as inactive or inconclusive.
What was measured:
[1] = Cell Viability - LYMP2-004 (AID 966); note: nearly all actives have a fitted effect of over 65% in size
Method in brief: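 Viable-cell number estimated from ATP luminescence (CellTiter-Glo) in 2500 human lymphoblastoid cells/well after 24 hr at 37 C with compound. AC50 fitted to the standard Hill equation.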

[2] = Cell Viability - LYMP2-005 (AID 967);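 note: series mostly up to about 92 µM; cells exposed to compound for 24 h at 37 °C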
Method in brief: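 Acute cytotoxicity is scored as a concentration-dependent drop in intracellular ATP in human lymphoblastoid LYMP2-005 cells after 24 h compound treatment. ATP is quantified by luciferase luminescence, and AC50 is derived by Hill-equation modelling.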

[3] = Cell Viability - LYMP2-013 (AID 970);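 note: series mostly up to about 92 µM; cells exposed to compound for 24 h at 37 °C; nearly all actives have a fitted effect of over 55% in size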
Method in brief: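 In complete culture medium, human lymphoblastoid cells were dosed for 24 hr at 37 C, with tetraoctylammonium bromide (6.4pM to 92 uM) as positive control. Viability reflects luciferase-based ATP signal; AC50 derived from concentration-response curves.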

[4] = Cell Viability - LYMP2-015 (AID 971); note: nearly all actives have a fitted effect of over 55% in size
Method in brief: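 AC50 values reflect Hill-model fits of ATP-based luminescence (CellTiter-Glo) from a human lymphoblastoid line, 2500 cells/well, treated 24 hr at 37 C.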

[5] = Cell Viability - LYMP2-017 (AID 972);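 note: series mostly up to about 92 µM; cells exposed to compound for 24 hours at 37 °C; nearly all actives have a fitted effect of over 55% in size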
Method in brief: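 In this qHTS format, lymphoblastoid cells in complete medium receive test compound for a day at 37 C before ATP content is quantified by luciferase luminescence. Reported AC50 figures come from standard Hill-equation curve fitting.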

[6] = Cell Viability - LYMP2-019 (AID 973);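 note: cells exposed to compound for 24 h at 37 °C; nearly all actives have a fitted effect of over 55% in size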
Method in brief: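 AC50 values come from Hill-equation modelling of qHTS concentration-response curves, where viability is measured as luciferase-based ATP luminescence in the lymphoblastoid line after 24 hr compound exposure in complete culture medium.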

[7] = Cell Viability - LYMP2-021 (AID 974)
Method in brief: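 In qHTS format, compounds are tested against 2500 lymphoblastoid cells per well for 24 h; viable cell number is inferred from ATP-driven luciferase light, and Hill-equation fitting yields AC50 values.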

[8] = Cell Viability - LYMP2-023 (AID 975)
Method in brief: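 In this qHTS, ATP-based luciferase luminescence (CellTiter-Glo) is quantified in human lymphoblastoid cells after 24 hr compound treatment at 37 C; tetraoctylammonium bromide serves as positive control. Concentration-response curves are Hill-fitted to give AC50.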

[9] = Cell Viability - LYMP2-011 (AID 969);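 note: cells exposed to compound for 24 hours; nearly all actives have a fitted effect of over 60% in size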
Method in brief: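 Cells seeded at 2500 per well rest 5 hr before compound addition, then incubate 24 hr at 37 C. CellTiter-Glo reagent is added for 30 min at room temperature before luminescence detection.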

[10] = Cell Viability - LYMP2-009 (AID 968)

Measured: Potency

ICCc1ccccc1
not listed: [9] | [10]
inactive: all other assays above

O=C1CCC(=O)O1
not listed: [7] | [10]
inactive: all other assays above

CN(C)CCCNCCCN
not listed: [5] | [10]
inactive: all other assays above

Nc1cccc(N)c1
not listed: [7] | [10]
inactive: all other assays above

CCCCCNCCCCC
not listed: [10]
inactive: all other assays above

C=Cc1ccccc1C=C
not listed: [5] | [7] | [9]
inactive: all other assays above

Cc1ccc(Br)cc1
not listed: [10]
inactive: all other assays above

c1ccc2[nH]cnc2c1
not listed: [8] | [10]
inactive: all other assays above

Cc1cscn1
inactive: [1] | [2] | [10] | [3] | [5] | [6]

C=C(C)C(=O)OCCCCCC
not listed: [10]
inactive: all other assays above

C1CCC2OC2C1 (stereo not given)
not listed: [10]
inactive: all other assays above

CCC(C)(C)C
not listed: [8] | [10]
inactive: all other assays above

Cc1cc(C2(c3cc(C)c(O)cc3C)OS(=O)(=O)c3ccccc32)c(C)cc1O
not listed: [5] | [6] | [10]
inactive: all other assays above

c1ccc2c(c1)ccc1ncccc12
not listed: [10]
inactive: all other assays above

CCc1ccccc1
not listed: [10]
inactive: all other assays above

O=C1C=CCCC1
not listed: [10]
inactive: all other assays above

CCCCCCCN
not listed: [8] | [10]
inactive: all other assays above

c1ccsc1
not listed: [10]
inactive: all other assays above

Nc1cccc(C(F)(F)F)c1
not listed: [10]
inactive: all other assays above

CC(=O)c1ccccn1
not listed: [10]
inactive: all other assays above

C=CCn1c(=O)n(CC=C)c(=O)n(CC=C)c1=O
not listed: [5] | [7] | [10]
inactive: all other assays above

COCCOC(=O)c1ccccc1C(=O)OCCOC
not listed: [10]
inactive: all other assays above

CC(=O)CC(C)C
not listed: [10]
inactive: all other assays above

CNc1ccccc1
not listed: [10]
inactive: all other assays above

CCC(=O)/C=C/C1C(C)=CCCC1(C)C (stereo not given)
not listed: [6] | [10]
inactive: all other assays above

O=C(O)c1cccc([N+](=O)[O-])c1
not listed: [9] | [10]
inactive: all other assays above

O=C(Cl)c1ccccc1[N+](=O)[O-]
not listed: [10]
inactive: all other assays above

CCC(C)(C)C(=O)O
inactive: [1] | [2] | [3] | [4] | [5] | [6]

N#CC1(O)CCCCC1
not listed: [10]
inactive: all other assays above

C=C(C)C(=O)OCC(C)O (stereo not given)
not listed: [10]
inactive: all other assays above

CC(C)(O)C(=O)O
not listed: [10]
inactive: all other assays above

CCc1ccccc1O
not listed: [10]
inactive: all other assays above

Cc1ccc(C#N)cc1
not listed: [7] | [8] | [10]
inactive: all other assays above

O=[N+]([O-])c1cc(C(F)(F)F)ccc1Cl
not listed: [10]
inactive: all other assays above

Cc1cccc([N+](=O)[O-])c1C(=O)O
not listed: [5] | [10]
inactive: all other assays above

Nc1cccc([N+](=O)[O-])c1
not listed: [1]
inactive: all other assays above
